Test results taken from PubChem BioAssay AID1159580 (chemical genetic matrix, 2015).
Out of some 5,500 compounds screened, about 2,000 (36%) were called active. Another 18% or so got no clear call; they are omitted. Cut-off read from the data, not from the text of the source: active = normalized growth mostly below about 0.91 (no sharp cut-off); inconclusive = no clear call, values can overlap the other calls; inactive = mostly above about 0.92. The list shows a part of the results.

Assay: chemical genetic growth profiling, strain panel (AID 1159580);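 note: tested at 20 µM; growth read once vehicle control cultures reached saturation at 30 °C; 1 = growth at the plate median or of vehicle wells; lower values mean less growth of the strain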
Details: growth OD

Measured: normalized growth

OC[C@@H]1CCCN2CCCC[C@H]12
inactive: S. cerevisiae deletion strains, locus YJR066W, strain TOR1, hits give low values 0.967 | S. cerevisiae deletion strains, locus YJR075W, strain HOC1, hits give low values 1.02 | S. cerevisiae deletion strains, locus YKL009W, strain mrt4, hits give low values 1.02 | S. cerevisiae deletion strains, locus YKL068W, hits give low values 1.01 | S. cerevisiae deletion strains, locus YKL085W, strain MDH1 (second series), hits give low values 1 | S. cerevisiae deletion strains, locus YKL085W, strain MDH1, hits give low values 1 | S. cerevisiae deletion strains, locus YKL160W, strain elf1, hits give low values 1.02 | S. cerevisiae deletion strains, locus YKR001C, strain vps1, hits give low values 1.01 | S. cerevisiae deletion strains, locus YKR026C, strain gcn3, hits give low values 1.06 | S. cerevisiae deletion strains, locus YKR091W, strain srl3, hits give low values 1.02 | S. cerevisiae deletion strains, locus YLL001W, strain dnm1, hits give low values 0.995 | S. cerevisiae deletion strains, locus YLL026W, hits give low values 1.03 | S. cerevisiae deletion strains, locus YLL041C, strain sdh2, hits give low values 1.01 | S. cerevisiae deletion strains, locus YLR027C, strain aat2, hits give low values 1.02 | S. cerevisiae deletion strains, locus YLR039C, strain RIC1, hits give low values 1.02 | S. cerevisiae deletion strains, locus YLR058C, strain SHM2, hits give low values 1.01 | S. cerevisiae deletion strains, locus YLR102C, strain apc9, hits give low values 1.01 | S. cerevisiae deletion strains, locus YLR113W, strain HOG1, hits give low values 1.01 | S. cerevisiae deletion strains, locus YLR221C, strain rsa3, hits give low values 1.02 | S. cerevisiae deletion strains, locus YLR258W, strain gsy2, hits give low values 1.04 | S. cerevisiae deletion strains, locus YLR262C, strain YPT6 (second series), hits give low values 1.04 | S. cerevisiae deletion strains, locus YLR262C, strain YPT6, hits give low values 1.06 | S. cerevisiae deletion strains, locus YLR268W, strain sec22, hits give low values 1.03 | S. cerevisiae deletion strains, locus YLR320W, strain mms22, hits give low values 0.99 | S. cerevisiae deletion strains, locus YLR330W, strain CHS5, hits give low values 0.98 | S. cerevisiae deletion strains, locus YLR342W, strain FKS1 (second series), hits give low values 0.977 | S. cerevisiae deletion strains, locus YLR342W, strain FKS1, hits give low values 1.03 | S. cerevisiae deletion strains, locus YLR357W, strain rsc2, hits give low values 1.02 | S. cerevisiae deletion strains, locus YLR370C, strain arc18, hits give low values 1.03 | S. cerevisiae deletion strains, locus YLR371W, strain rom2, hits give low values 1.01 | S. cerevisiae deletion strains, locus YLR384C, strain iki3, hits give low values 1.03 | S. cerevisiae deletion strains, locus YLR418C, strain cdc73, hits give low values 1.03 | S. cerevisiae deletion strains, locus YML016C, strain PPZ1, hits give low values 1 | S. cerevisiae deletion strains, locus YML032C, strain rad52, hits give low values 0.995 | S. cerevisiae deletion strains, locus YML120C, strain ndi1, hits give low values 1.03 | S. cerevisiae deletion strains, locus YML124C, strain tub3, hits give low values 1 | S. cerevisiae deletion strains, locus YMR058W, strain fet3, hits give low values 1.03 | S. cerevisiae deletion strains, locus YMR078C, strain ctf18, hits give low values 1.01 | S. cerevisiae deletion strains, locus YMR125W, strain sto1, hits give low values 1.05 | S. cerevisiae deletion strains, locus YMR129W, hits give low values 1.04 | S. cerevisiae deletion strains, locus YMR205C, strain PFK2, hits give low values 1.01 | S. cerevisiae deletion strains, locus YMR223W, strain ubp8, hits give low values 1 | S. cerevisiae deletion strains, locus YMR231W, strain pep5, hits give low values 1.04 | S. cerevisiae deletion strains, locus YMR263W, strain SAP30, hits give low values 0.999 | S. cerevisiae deletion strains, locus YMR307W, strain GAS1, hits give low values 1 | S. cerevisiae deletion strains, locus YNL067W, strain RPL9B, hits give low values 1 | S. cerevisiae deletion strains, locus YNL071W, strain lat1, hits give low values 1.03 | S. cerevisiae deletion strains, locus YNL183C, strain NPR1, hits give low values 0.964 | S. cerevisiae deletion strains, locus YNL209W, strain ssb2, hits give low values 1.02 | S. cerevisiae deletion strains, locus YNL233W, strain BNI4, hits give low values 1.01 | S. cerevisiae deletion strains, locus YNL248C, strain rpa49, hits give low values 1.03 | S. cerevisiae deletion strains, locus YNL250W, strain rad50, hits give low values 1.03 | S. cerevisiae deletion strains, locus YNL271C, strain bni1, hits give low values 1 | S. cerevisiae deletion strains, locus YNL298W, strain CLA4, hits give low values 1.01 | S. cerevisiae deletion strains, locus YNL307C, strain MCK1, hits give low values 1.03 | S. cerevisiae deletion strains, locus YNL322C, strain KRE1 (second series), hits give low values 1.04 | S. cerevisiae deletion strains, locus YNL322C, strain KRE1, hits give low values 1 | S. cerevisiae deletion strains, locus YNR049C, strain mso1, hits give low values 1.03 | S. cerevisiae deletion strains, locus YNR052C, strain pop2, hits give low values 1.01 | S. cerevisiae deletion strains, locus YOL006C, strain TOP1, hits give low values 1.06 | S. cerevisiae deletion strains, locus YOL012C, strain htz1 0.808 | S. cerevisiae deletion strains, locus YOL147C, strain pex11, hits give low values 1.02 | S. cerevisiae deletion strains, locus YOR001W, strain rrp6, hits give low values 1.02 | S. cerevisiae deletion strains, locus YOR061W, strain CKA2, hits give low values 1.01 | S. cerevisiae deletion strains, locus YOR069W, strain VPS5, hits give low values 1.01 | S. cerevisiae deletion strains, locus YOR070C, strain gyp1, hits give low values 1.04 | S. cerevisiae deletion strains, locus YOR080W, strain dia2, hits give low values 1.03 | S. cerevisiae deletion strains, locus YOR083W, strain WHI5, hits give low values 0.97 | S. cerevisiae deletion strains, locus YOR106W, strain vam3, hits give low values 1.05 | S. cerevisiae deletion strains, locus YOR136W, strain idh2, hits give low values 1.03 | S. cerevisiae deletion strains, locus YOR144C, strain elg1, hits give low values 1.01 | S. cerevisiae deletion strains, locus YOR184W, strain ser1, hits give low values 1.02 | S. cerevisiae deletion strains, locus YOR231W, strain MKK1, hits give low values 1.03 | S. cerevisiae deletion strains, locus YOR265W, strain rbl2, hits give low values 1.01 | S. cerevisiae deletion strains, locus YOR270C, strain vph1, hits give low values 1.14 | S. cerevisiae deletion strains, locus YOR290C, strain snf2, hits give low values 1.04 | S. cerevisiae deletion strains, locus YOR316C, strain cot1, hits give low values 1.01 | S. cerevisiae deletion strains, locus YPL051W, strain arl3, hits give low values 1.04 | S. cerevisiae deletion strains, locus YPL055C, strain LGE1, hits give low values 1.01 | S. cerevisiae deletion strains, locus YPL078C, strain atp4, hits give low values 1.04 | S. cerevisiae deletion strains, locus YPL106C, strain sse1, hits give low values 1.03 | S. cerevisiae deletion strains, locus YPL240C, strain hsp82, hits give low values 1.04 | S. cerevisiae deletion strains, locus YPL241C, strain CIN2, hits give low values 1 | S. cerevisiae deletion strains, locus YPL256C, strain CLN2, hits give low values 1.01 | S. cerevisiae deletion strains, locus YPR119W, strain clb2, hits give low values 1.02 | S. cerevisiae deletion strains, locus YPR141C, strain kar3, hits give low values 1.01 | S. cerevisiae deletion strains, locus YPR163C, strain tif3, hits give low values 1.01 | S. cerevisiae deletion strains, locus YPR167C, strain met16, hits give low values 1.01 | S. cerevisiae deletion strains, strain wtn01, hits give low values 1.03 | S. cerevisiae strains, strain wild type, hits give low values 0.979
